Bioassay records deposited in PubChem BioAssay by National Center for Advancing Translational Sciences (NCATS).
An excerpt weighted towards active compounds, which were near 2.4% of everything screened.
APE1 inh – APE1 (human) endonuclease inhibition; AID 2517; Potency, µM (titrated, usually from 65.8 µM), for inactives: top-dose activity change, negative = inhibition, actives largely listed as inhibitors; recombinant APE1, TAMRA/BHQ-2 abasic DNA cleavage fluorescence; actives 0.35% (n = 350,000); P27695;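 also: plate controls were vehicle for no effect and reference inhibitor for full effect; nearly all actives have a fitted effect of over 55% in size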
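Endonuclease cleavage of a quenched abasic-site DNA duplex (50 nM) by APE1 (0.75 nM) was tracked by TAMRA dequenching. Compounds were preincubated with enzyme 15 min at room temperature; data normalized to buffer-only and DMSO wells plus NSC13755 control.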
POLH inh – DNA polymerase eta (human) inhibition; Potency, µM (highest dose often 114 µM), for the others: at the highest dose activity change, negative = inhibition, hits mostly inhibitors; recombinant Pol eta, fluorescent DNA replication assay; actives 1.2% (n = 390,000); also: % is scaled to controls: 0 for no effect and ±100 for the full control effect
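Pol eta (10 nM) was preincubated with compounds for 15 min at room temperature, after which fluorescent replication substrate (50 nM final) was added to start the reaction. Fluorescence was read kinetically at 0 and 10 min.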
Pol beta inh – inhibitors of human DNA polymerase beta. P06746. Pol beta primer extension/strand displacement, fluorescence kinetic. Potency, µM (doses to about 114 µM), without a hit: at the top dose activity change, negative = inhibition, hits mostly inhibitors. actives 1.3% (n = 340,000); also: % is scaled to controls: 0 for no effect and ±100 for the full control effect
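Values derive from four-parameter Hill fits of normalized kinetic data: reads at 0 and 10 min following addition of 50 nM substrate to 10 nM Pol beta preincubated 15 min with compound.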
Pol kappa inh – inhibitors of human DNA polymerase kappa. Q9UBT6. purified Pol kappa, fluorescent DNA synthesis assay, 10 min. Potency, µM (titrated, usually from 107 µM), for inactives: top-dose activity, negative = inhibition, actives largely listed as inhibitors. actives 0.53% (n = 400,000). AID 588579; also: % is scaled to controls: 0 for no effect and ±100 for the full control effect
Target sequence (Q9UBT6 whole entry, looked up): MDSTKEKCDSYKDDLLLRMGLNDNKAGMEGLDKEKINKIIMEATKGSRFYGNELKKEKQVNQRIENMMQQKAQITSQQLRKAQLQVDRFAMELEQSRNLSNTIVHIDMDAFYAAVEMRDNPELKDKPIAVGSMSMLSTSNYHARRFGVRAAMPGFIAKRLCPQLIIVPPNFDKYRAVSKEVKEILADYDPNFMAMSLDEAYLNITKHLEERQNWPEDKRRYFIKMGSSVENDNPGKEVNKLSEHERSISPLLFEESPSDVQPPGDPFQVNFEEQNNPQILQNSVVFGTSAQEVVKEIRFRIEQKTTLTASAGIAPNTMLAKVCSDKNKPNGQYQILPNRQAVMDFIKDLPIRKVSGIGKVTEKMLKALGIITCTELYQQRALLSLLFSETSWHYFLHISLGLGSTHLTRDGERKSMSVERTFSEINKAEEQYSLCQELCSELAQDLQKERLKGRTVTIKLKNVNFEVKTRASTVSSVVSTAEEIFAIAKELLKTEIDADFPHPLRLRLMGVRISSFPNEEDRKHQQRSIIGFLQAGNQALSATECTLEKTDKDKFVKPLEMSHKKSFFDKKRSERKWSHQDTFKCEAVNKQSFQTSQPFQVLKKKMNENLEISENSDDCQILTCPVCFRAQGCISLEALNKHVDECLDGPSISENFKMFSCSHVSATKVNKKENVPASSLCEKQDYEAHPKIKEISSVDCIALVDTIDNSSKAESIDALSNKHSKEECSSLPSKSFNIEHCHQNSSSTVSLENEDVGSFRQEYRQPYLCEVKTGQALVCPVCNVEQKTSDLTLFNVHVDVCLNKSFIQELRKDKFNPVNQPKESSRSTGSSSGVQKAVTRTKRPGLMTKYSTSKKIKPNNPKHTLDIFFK
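Kinetic fluorescence screen: compound preincubated 15 min RT with 10 nM enzyme; 50 nM substrate (final) initiates; reads at 0/10 min.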
GLS inhibitor – blocks human kidney-isoform glutaminase activity; O94925; GLS enzymatic activity, qHTS titration; Potency, µM (series often up to 45.5 µM), for the others: top-dose activity change, negative = inhibition, most hits filed as inhibitors; AID 624170; actives 0.21% (n = 410,000); also: % is scaled to controls: 0 for no effect and ±100 for the full control effect
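hKGA in 45 mM KH2PO4 (pH 8.2), 0.02% Tween-20 with compound, then 1mM L-Glutamine (stock as added) plus glutamate oxidase/HRP/Amplex red coupling mix. Fluorescence read initially and after 30 min at RT; signal change reflects glutamate formation.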
POLI inh – inhibitors of human DNA polymerase iota. Pol iota fluorescent replication assay, 10 min. Potency, µM (highest dose often 115 µM), for the others: at the top dose activity, negative = inhibition, actives largely listed as inhibitors. AID 588590. Q9UNA4. actives 1% (n = 390,000)
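Pol iota at 10 nM preincubated 15 min with compounds at room temperature; reaction started with fluorescent substrate, 50 nM final. Fluorescence read kinetically at 0 and 10 min; buffer-only wells as negative control.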
The depositor's hits bear a star; ? = inconclusive; / = not tested or not shown; [ ] = remark or other dose. Calls follow the shape of the dose curve; as a rule, active = well fitted curve in the direction sought with a large enough effect; inconclusive = small, poorly fitted or top-dose-only effect, or another doubt; inactive = no such curve, though single readings can be large; an effect the other way counts as inactive or inconclusive. Potency is read from the fitted curve at half-maximal effect.

SMILES	APE1 inh	POLH inh	Pol beta inh	Pol kappa inh	GLS inhibitor	POLI inh
O=C(Nc1cc(C(F)(F)F)ccc1Cl)c1cnn(-c2ccccc2)c1-n1cccc1	/	-17%	-12%	-8%	-12%	-6%
O=C(COc1ncnc2cc([N+](=O)[O-])ccc12)NC1CCCCC1	-3%	-11%	-11%	14%	2%	18%
CC(=O)Nc1ccc(NC(=O)C2(C)Cc3c(-c4ccccc4)ccnc3O2)cc1 (stereo unspecified)	/	/	/	/	0%	/
Oc1ccc(NCc2cccc(OCc3ccc(F)cc3)c2)cc1	5%	-20%	15%	-20%	24%	22µM*
Cc1ccc(CNC(=O)c2c[nH]c3ccc(S(=O)(=O)Nc4ccc(C(C)C)cc4)cc3c2=O)cc1	/	79µM*	-30%	2%[60.1 µM]	-10%	?
O=C(COc1ncnc2sccc12)N1CCN(C(=O)c2ccco2)CC1	?	?	40µM*	?	169%	20µM*
Cc1ccc2nc(/C(C#N)=C\c3ccc(N4CCOCC4)o3)[nH]c2c1	-1%	?	35µM*	-20%	16%	?
NNC(=S)Nc1cccc(-c2n[nH]c(=S)o2)c1	-4%	79µM*	?	-30%	44%	-12%
CCN(C(=O)COC(=O)c1cc2c(s1)CCCC2)c1c(N)n(Cc2ccccc2)c(=O)[nH]c1=O	30%	?	/	-33%	-4%	45µM*
Cc1nn(CC(=O)N(C)Cc2ccc(F)cc2)c(C)c1[N+](=O)[O-]	8%	-7%	0.18µM*	0%	8%	11%
C=CCn1c(SCC(C)=O)nc2scc(-c3ccc(C)o3)c2c1=O	-21%	1%	19%	-14%	2%	89%
Nc1ccc(O)cc1	-4%	/	/	89µM*	13µM*	7.1µM*
COc1ccc(/C=C/C(=O)c2c(O)ccc3c(C)cc(=O)oc23)cc1	-1%	-16%	-2%	-17%	4%	18µM*
Cc1ccc(-n2c(SCC(=O)Nc3ccc4c5c(cccc35)CC4)nc(O)cc2=O)cc1	-8%	-12%	35µM*	-24%	4%	-28%
CCCNC(=O)C1(C)CCCN(C(=O)c2cc(C(C)(C)C)nn2C)C1 (stereo unspecified)	/	/	/	/	-2%	/
O=C(O)C1CCN(C(=O)c2ccccc2Cl)CC1	?	-15%	22%	-9%	-7%	17%
COc1ccccc1CCNC(=O)c1ccc2nc[nH]c2c1	-22%	?	45µM*	-11%	-3%	1%
Oc1ccc2ccccc2c1C=NCc1cn2ccsc2n1	4%	-1%	-14%	-6%	32%	-13%
CN(C)c1ccc(NC(=O)Cn2c(SCc3ccccc3F)nc3cccnc32)cc1	/	4%	10%	-1%	-1%	48%
O=C(CN1C(=O)c2ccc([N+](=O)[O-])cc2C1=O)NCc1ccco1	-1%	-14%	30%	-2%	0%	163%
Cc1ccc(C)c(-c2cc(C(=O)Nc3nccs3)c3ccccc3n2)c1	7%	4%	24%	-7%	3%	10%
COc1ccc(NC(=O)CCS(=O)(=O)c2ccc3c(c2)oc(=O)n3C)cc1	-1%	?	?	-24%	-24%	50µM*
Cc1cc(/C=C(\C#N)C(=O)Nc2ccccc2)c(C)n1-c1cccnc1	-2%	-5%	-26%	-8%	1%	65%
CC(NS(=O)(=O)c1ccc(Br)cc1)C(=O)NCc1ccco1 (stereo unspecified)	8%	7%	-12%	-18%	3%	8%
